TDP1 cell noCPT: qHTS for Inhibitors of human tyrosyl-DNA phosphodiesterase 1 (TDP1): qHTS in cells in absence of CPT; DT40 Tdp1-/- hTDP1 cells, no CPT, ATP luminescence, 48 h; Potency, µM (highest dose often 46.2 µM), actives largely listed as inhibitors; 420,000 tested, 15% active; AID 686978, 2013; note: nearly all actives have a fitted effect of over 55% in size
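No-CPT arm: Tdp1-/-;hTDP1 DT40 cells (400/well) plus compounds, incubated ≥48 hr at 37 °C. Readout CellTiter-Glo luminescence.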
TGFb SMAD3 inh: blocks TGF-b signaling. HepG2 CAGA-GFP TGF-b/SMAD3 reporter, GFP fluorescence, 18 h; TGF-beta stimulated, 500 pg/mL final. 410,000 tested, 1.2% active. Potency, µM (highest dose often 46.1 µM), hits mostly inhibitors; note: nearly all actives have a fitted effect of over 65% in size
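TGF-beta reporter screen: HEPG2 CAGA-GFP, 1% FBS, 500 pg/mL TGF-beta final, 18 h; per-cell GFP summed per well; curves fitted and categorized by class.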
HepG2 viability: counter-screen for TGF-b inhibitors: cytotoxicity in HepG2 cells; HepG2 CAGA-GFP viability, ATP luminescence, 18 h; Potency, µM (doses to about 46.1 µM), hits mostly cytotoxic; 410,000 tested, 0.76% active
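CellTiter-Glo luminescence gave cytotoxicity after 18 hours at 37 degrees C. The cells were HepG2 CAGA-GFP in 1% FBS DMEM, stimulated with 500 pg/mL TGF-beta after compound addition. %Activity was normalised to no-cell wells (complete cell-killing) and DMSO (no toxicity), and curves were fitted and classified.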
TDP1 cell CPT: DT40-hTDP1 cell growth loss with CPT; chicken DT40 Tdp1-/-;hTDP1 cells + 20 nM CPT, ATP luminescence, 48 h; Potency, µM (series often up to 46.2 µM), actives largely listed as inhibitors; 420,000 tested, 12% active; note: nearly all actives have a fitted effect of over 55% in size
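Chicken DT40 Tdp1-/- cells complemented with human TDP1, 400 cells/well, exposed to compounds plus 20 nM camptothecin for at least 48 h at 37 C; viability read as ATP content by CellTiter-Glo luminescence.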
TDP1 inh: inhibitors of human tyrosyl-DNA phosphodiesterase TDP1. recombinant TDP1, AlphaScreen DNA substrate cleavage. Potency, µM (series often up to 130 µM), hits mostly inhibitors. 350,000 tested, 0.28% active. AID 485290; note: nearly all actives have a fitted effect of over 40% in size
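Steps: enzyme plus compound, 15 min RT; add biotin/phosphotyrosine-FITC oligonucleotide (15 nM final), react 5 min; add donor/acceptor beads (10 ug/ml final), 10 min; read AlphaScreen. Tdp1 at 1 nM final.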
IL1B secr inh: blocks inflammasome-driven IL-1 beta release; THP-1 LPS/ATP IL-1B secretion, AlphaLISA, 16 h; hits give low values; activity change, % at 57.5 µM; 360,000 tested, 4.7% active; in the data active = activity change below about -50%; inconclusive = mostly about -30% to -49%
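Secreted IL-1B measured by AlphaLISA bead assay after 16 h compound exposure of THP-1 cells; compounds (final up to 57.5 uM) added 1 h before LPS (250 ng/mL) and ATP (1.25 mM) stimulation; lower signal means less secretion.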
A number is an active result; . = inactive; ? = inconclusive; / = no result shown. In the library only some 19% were active in any assay of this set; here they are far more common. Unless noted, calls come from the whole dose curve; as a rule, active = well fitted curve in the direction sought with a large enough effect; inconclusive = small, poorly fitted or top-dose-only effect, or another doubt; inactive = no such curve, though single readings can be large; an effect the other way counts as inactive or inconclusive.

SMILES	TDP1 cell noCPT	TGFb SMAD3 inh	HepG2 viability	TDP1 cell CPT	TDP1 inh	IL1B secr inh
COc1ccccc1NC(=O)Cn1c(=O)n(-c2cccc(C(C)=O)c2)c(=O)c2c3c(sc21)CN(C(C)=O)CC3	.	.	.	.	.	/
COc1ccc(C(=O)NNC2=C(C(=O)C(F)(F)F)CCC2)cc1	1.3µM	8.9µM	.	0.73µM	.	.
CC(=O)Oc1ccc(/C=C/c2nc3ccccc3c(=O)o2)cc1	.	.	.	.	/	.
Cc1sc2ncnc(N3CCC(C(=O)Nc4ccc(Cl)c(Cl)c4)CC3)c2c1C	?	.	.	?	.	.
CCC(C)c1ccc(OCc2ccc(C(=O)O)o2)cc1 (centres undefined)	.	.	.	.	/	.
CCc1cc(C(c2cccc(OC)c2)N2CCOCC2)c(NC(=O)c2ccccc2)s1 (centres undefined)	14.6µM	?	.	?	.	?
CCOC(=O)NCc1ccc2[nH]c(C)cc2c1	.	.	.	.	/	.
CCc1ccccc1NC(=O)C1CCN(S(=O)(=O)c2cn(C)cn2)CC1	.	.	.	.	.	/
Cc1cc(=O)[nH]c(N/N=C/C2=C(N3CCOCC3)C(=C\c3ccc(Cl)cc3)/CC2)n1	16µM	.	.	21µM	.	.
CN1N/C(=C\c2ccccc2)N=C2C(=O)N(C)C(=O)N=C21	?	.	1.12µM	1.41µM	.	/
CCN(CC)CCNC(=O)Cn1ncc2c([nH]c3ccccc32)c1=O	.	.	.	.	.	/
COc1ccc(NC(=O)CSc2nnc(NC(=O)c3ccco3)s2)cc1	.	.	.	.	.	.
COc1ccc2c(c1)CCC1C2=NN(/C(C)=C\C(C)=O)C1c1ccc(F)cc1 (centres undefined)	?	.	.	18µM	.	.
COc1ccccc1CNC(=O)c1cc2ccc3ccc(C)[nH]c3c2n1	16µM	?	.	18µM	.	/
COc1cccc(NC(=O)N2CCc3nc(NCc4cccc(Oc5ccccc5)c4)ncc3C2)c1	21µM	?	.	10µM	/	.
COc1ccc(Cc2c(-c3ccc(OC)c(OC)c3)nc3ccc(C)cn23)c(C)c1	16µM	?	.	?	/	.
CC(C)CN=C(NS(=O)(=O)c1ccccc1)C(Cl)(Cl)Cl	5.8µM	?	11µM	4.6µM	.	.
Cc1c(O)ccc(/C(Cc2ccc3ccccc3n2)=N\O)c1O	20.6µM	?	.	20.6µM	.	-66.8
CCOc1ccc(NC(=O)CN(C)C(=O)c2ccc3nc(CC)c(CC)nc3c2)cc1OCC	.	.	.	.	.	.
Cc1ccc(-c2nnc3c4ccccc4c(C)nn23)cc1NC(=O)c1ccccc1	?	.	.	.	.	/
O[C@@H]1CN(Cc2ccccc2Cl)CC[C@H]1N1CCOCC1	.	.	.	.	/	.

Bioassay records as filed in PubChem.
